# PubChem BioAssay (NCATS)
# Values joined by “and” are separate entries in the source; they are usually repeats but may differ in a detail not shown here. Equal entries are not always repeated. Records with an inconclusive call do not appear. A structure can be active in one record and inactive in another. Active and inactive are the calls of the source. Unless noted, calls follow the shape of the full dose curve. Where a SMILES comes first, the peptide text is derived from it.
# Tests used:
# [1] = Cellular Toxicity (caspase-3) Jurkat (AID 655; active = well fitted activation curve with a large enough effect;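 also: cells exposed to compound for 16 h at 37 °C before reading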); settings: Jurkat caspase-3 activation, luminescence; caspase-3 activation: at 92.2 µM (top of the series), DMSO = 0%, tamoxifen = 100%
# Method in brief: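 Luminescent caspase-3/7 readout (aminoluciferin substrate cleavage) in human T-cell leukemia Jurkat cells after 16 hr compound exposure. Concentration-response normalized to DMSO and 100 uM tamoxifen; AC50 by standard Hill equation.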
# [2] = molecular target: Glucocorticoid receptor (Homo sapiens) (UniProt P04150); experiment: qHTS assay for small molecule agonists of glucocorticoid receptor signaling (AID 588532; active = well fitted curve in the direction sought with a large enough effect in the signal ratio, with a control signal flat; the % refers to the signal ratio; also: potency is read from the fitted curve at half-maximal effect;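 as to activation: 100% = dexamethasone at 0.1 µM and 0% = DMSO only wells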); settings: HeLa MMTV-bla, beta-lactamase ratio, agonist, 18 h; activation: stronger effect = higher value, percent of dexamethasone control, DMSO zero
# Method in brief: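 Stimulation of a glucocorticoid response element-driven beta-lactamase gene was measured in HeLa cells. Responses were scaled between DMSO basal and 0.1 uM dexamethasone, then fitted for half-maximal stimulation.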
# [3] = molecular target: Glucocorticoid receptor (Homo sapiens) (UniProt P04150); experiment: qHTS assay for small molecule antagonists of glucocorticoid receptor signaling (AID 588533; active = well fitted inhibition curve with a large enough effect in the signal ratio, with a control signal flat, not every such curve was filed as active; the % refers to the signal ratio;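 also: cells stimulated with 2 nM dexamethasone as agonist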; also: potency is read from the fitted curve at half-maximal effect; as to activity change, negative = inhibition: % is scaled to controls: 0 for no effect and ±100 for the full control effect)
# Method in brief: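 Antagonist-mode qHTS: compound titrations added to GRE-bla HeLa cells, then dexamethasone 2 nM final; 18 h, 37 C. CCF4 FRET fluorescence normalized to dexamethasone and DMSO; IC50 from Hill fit.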
# [4] = molecular target: Vitamin D3 receptor (Homo sapiens) (UniProt P11473); experiment: qHTS assay for small molecule antagonists of vitamin D receptor signaling (AID 588541); also: potency is read from the fitted curve at half-maximal effect
# Method in brief: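 VDR-UAS-bla HEK293T cells (2000/well, 2% charcoal-stripped FBS) were treated with titrated compounds plus 1-alpha,25-dihydroxyvitamin D3 (50 nM or 3 nM final) for 16 h at 37 C. CCF4 beta-lactamase fluorescence was read; Hill fits gave IC50.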
# [5] = qHTS assay for small molecule agonists of retinoid X receptor alpha signaling (AID 588544); settings: HEK293T RXRa-UAS-bla, beta-lactamase reporter, 18 h; 530 nm emission; also: potency is read from the fitted curve at half-maximal effect;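 as to activation: 0% = DMSO basal wells and 100% = reference agonist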
# [6] = molecular target: Retinoic acid receptor RXR-alpha (Homo sapiens) (UniProt P19793); experiment: as above
# [7] = molecular target: Thyroid hormone receptor beta (Homo sapiens) (UniProt P10828); experiment: qHTS assay for small molecule agonists of thyroid hormone receptor beta signaling (AID 588545); also: potency is read from the fitted curve at half-maximal effect
# Method in brief: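 HEK 293 TR-UAS-bla; agonist mode; 18 hrs, 37 C; CCF4, ex 405/em 460 and 530 nm; norm. T3 10 nM = 100%, DMSO = 0%; Hill fit → EC50, efficacy.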
# [8] = qHTS assay for small molecule antagonists of retinoid X receptor alpha signaling (AID 588546; active = well fitted inhibition curve with a large enough effect in the signal ratio, with a control signal flat, not every such curve was filed as active; the % refers to the signal ratio; also: potency is read from the fitted curve at half-maximal effect); settings: HEK293T RXRa-UAS-bla, beta-lactamase ratio, antagonist mode; measured here: W530 green channel, cytotoxicity proxy
# Method in brief: (§1)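 Beta-lactamase reporter inhibition, read as CCF4 fluorescence ratio (ex 405, em 460/530 nm) after 2 h at RT. HEK293T UAS-bla cells, 2500/well, were stimulated with 9-cis-RA at 500 or 100 nM final alongside test compound for 18 h at 37 C.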
# [9] = molecular target: Retinoic acid receptor RXR-alpha (Homo sapiens) (UniProt P19793); experiment: as above; settings: HEK293T RXRa-UAS-bla, beta-lactamase ratio, antagonist mode
# Method in brief: as §1
# [10] = molecular target: Nuclear receptor subfamily 1 group I member 2 (Rattus norvegicus) (UniProt Q9R1A7); experiment: qHTS assay for small molecule activators of the rat pregnane X receptor (rPXR) signaling pathway (AID 651751; call rule not given here; also: 0% is about no effect); settings: rPXR reporter cells, luciferase (One-Glo), 24 h
# [11] = qHTS assay for small molecule activators of the human pregnane X receptor (PXR) signaling pathway (AID 720659; call rule not given here; also: 0% is about no effect)
# [12] = NFAT Signaling Pathway (AID 444; active = well fitted curve in either direction with a large enough effect, not every such curve was filed as active;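 also: carbachol stimulus at about its EC50 of 1 µM final; % is scaled to controls: 0 for no effect and ±100 for the full control effect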); settings: Jurkat NFAT-bla M1, carbachol, beta-lactamase ratio, 5 h; at 17.2 µM (top of the series) unless noted
# Method in brief: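 Jurkat cells carrying an NFAT-driven β-lactamase reporter and co-transfected muscarinic M1 receptor were treated with compound plus carbachol (1 uM final, an EC50 level) for 5 h at 37 °C. CCF4 loading followed for 1 h at RT; 460/530 nm ratio gave %activity.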
# [13] = Stat Signaling Pathway (AID 446; active = well fitted curve in either direction with a large enough effect, not every such curve was filed as active;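 also: ME-180 cervical cancer cells given 40 pM IL-6 alongside compound; SIE-controlled beta-lactamase reporter measured as 460/530 nm FRET emission ratio; % is scaled to controls: 0 for no effect and ±100 for the full control effect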)
# Method in brief: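 Reporter line: ME-180 cervical carcinoma, SIE-beta-lactamase. Treatment: compound with 40 pM IL-6, 5 hrs, 37 C, in low-serum OPTI-MEM with 10 mM HEPES pH 7.3. Detection: 460/530 nm fluorescence.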
# [14] = molecular target: Estrogen receptor (Homo sapiens) (UniProt P03372); experiment: qHTS assay for small molecule agonists of estrogen receptor alpha signaling (AID 588514);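 also: 0% = vehicle only and 100% = reference agonist; nearly all actives have a fitted effect of over 70% in size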
# Method in brief: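 ER-alpha-UAS-bla GripTite HEK293 cells, 5000/well in 2% charcoal/dextran-stripped FBS medium, treated with compound titrations 18 h at 37 C. CCF4 beta-lactamase read by fluorescence after 2 h RT; normalised to 20 nM 17-beta-estradiol (100%) and DMSO (0%), Hill fit for EC50 and efficacy.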
# [15] = molecular target: Thyroid hormone receptor beta (Homo sapiens) (UniProt P10828); experiment: qHTS assay for small molecule antagonists of thyroid hormone receptor beta signaling (AID 588547; active = well fitted inhibition curve with a large enough effect in the signal ratio, with a control signal flat, not every such curve was filed as active; the % refers to the signal ratio;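 also: cells stimulated with 0.4 nM T3 agonist during compound exposure; % is scaled to controls: 0 for no effect and ±100 for the full control effect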); settings: TR-UAS-bla HEK293, beta-lactamase ratio, antagonist mode, 18 h
# Method in brief: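 TR-UAS-bla GripTite HEK293 cells in 2% charcoal/dextran FBS medium were preincubated 4 h at 37 C, given compound (0.59 nM to 92 uM) plus 0.4 nM T3 (final) for 18 h, then CCF4 for 2 h at RT; Hill fit gave IC50.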
# [16] = qHTS assay for small molecule agonists of the antioxidant response element (ARE) signaling pathway (AID 651741; active = well fitted activation curve with a large enough effect in the signal ratio; the % refers to the signal ratio; also: potency is read from the fitted curve at half-maximal effect; as to activation: % of control where 0% means no effect)
# Method in brief: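 Compounds in DMSO are pinned onto HepG2 ARE-bla cells (2,000/well) that were preincubated 5 h; plates stay 16 h at 37 C, then beta-lactamase activity is detected with LiveBLAzer B/G substrate by fluorescence.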
# [17] = qHTS assay for small molecule activators of the nuclear factor-kappa B (NF-kB) signaling pathway (AID 651749; active = well fitted activation curve with a large enough effect in the signal ratio; the % refers to the signal ratio; also: potency is read from the fitted curve at half-maximal effect; as to activation: % of control where 0% means no effect); settings: NF-kB-bla ME-180 cells, beta-lactamase FRET ratio, 16 h; activation: stronger effect = higher value
# Method in brief: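 Screening used 2,000 ME-180 reporter cells per well exposed to pinned compound (23 nL) or DMSO; after 16 hr at 37C, beta-lactamase expression under NF-kB control was assessed through FRET.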
# [18] = molecular target: 3',5'-cyclic-AMP phosphodiesterase 4B (Homo sapiens) (UniProt Q07343); experiment: qHTS Assay for Inhibitors of PDE-IV (AID 607; active = well fitted activation curve with a large enough effect in the main read-out, with a control signal flat, not every such curve was filed as active; also: % of control where 0% means no effect)
# Method in brief: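 Cell-based read-out of cAMP via a modified cyclic nucleotide-gated channel and membrane potential dye (535/590 nm) in HEK293 cells expressing PDE4 endogenously. Compounds tested up to 22.9 uM final; 100 uM RO 20-1724 reference.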
# [19] = molecular target: Bile acid receptor (Homo sapiens) (UniProt Q96RI1); experiment: qHTS assay for small molecule agonists of farnesoid X receptor signaling (AID 588527); settings: HEK293T FXR-UAS-bla, beta-lactamase ratio, 16 h; activation: stronger effect = higher value; also: potency is read from the fitted curve at half-maximal effect;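 as to activation: 0% = vehicle basal and 100% = reference agonist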
# Method in brief: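 Agonist-mode beta-lactamase reporter in GeneBLAzer FXR-UAS-bla HEK293T cells, titration up to 92 uM, 16 h exposure at 37 C, CCF4 fluorescence. Response scaled to DMSO (0%) and 100 uM chenodeoxycholic acid (100%), then Hill-fitted for EC50 and efficacy.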
# Bile acid receptor (Homo sapiens), sequence (Q96RI1 whole entry, looked up): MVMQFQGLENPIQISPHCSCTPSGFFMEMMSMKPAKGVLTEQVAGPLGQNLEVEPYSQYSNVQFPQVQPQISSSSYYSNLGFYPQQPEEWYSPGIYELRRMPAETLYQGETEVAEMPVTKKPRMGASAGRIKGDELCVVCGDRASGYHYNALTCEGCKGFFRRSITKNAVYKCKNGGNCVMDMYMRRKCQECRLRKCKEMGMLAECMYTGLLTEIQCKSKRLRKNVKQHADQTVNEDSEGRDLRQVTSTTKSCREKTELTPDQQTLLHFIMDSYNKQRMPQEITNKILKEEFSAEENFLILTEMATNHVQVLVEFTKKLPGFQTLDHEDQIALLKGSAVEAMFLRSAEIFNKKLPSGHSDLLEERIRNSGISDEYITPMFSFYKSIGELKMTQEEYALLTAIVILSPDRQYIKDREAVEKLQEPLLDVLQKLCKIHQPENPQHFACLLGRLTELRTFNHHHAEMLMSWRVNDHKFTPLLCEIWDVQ
# Thyroid hormone receptor beta (Homo sapiens), sequence (P10828 whole entry, looked up): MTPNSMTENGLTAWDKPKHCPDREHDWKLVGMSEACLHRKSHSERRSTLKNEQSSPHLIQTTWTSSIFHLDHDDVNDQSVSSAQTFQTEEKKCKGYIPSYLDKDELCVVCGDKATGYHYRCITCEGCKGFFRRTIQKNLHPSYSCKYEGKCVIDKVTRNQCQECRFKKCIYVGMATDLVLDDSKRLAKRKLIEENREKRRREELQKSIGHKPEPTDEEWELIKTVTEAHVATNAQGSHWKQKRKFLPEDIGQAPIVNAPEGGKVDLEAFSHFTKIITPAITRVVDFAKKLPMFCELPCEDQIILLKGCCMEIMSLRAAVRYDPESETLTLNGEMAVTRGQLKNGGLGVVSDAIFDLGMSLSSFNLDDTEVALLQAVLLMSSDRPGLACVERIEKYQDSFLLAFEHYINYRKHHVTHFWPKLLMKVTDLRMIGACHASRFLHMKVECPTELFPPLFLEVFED
# Retinoic acid receptor RXR-alpha (Homo sapiens), sequence (P19793 whole entry, looked up): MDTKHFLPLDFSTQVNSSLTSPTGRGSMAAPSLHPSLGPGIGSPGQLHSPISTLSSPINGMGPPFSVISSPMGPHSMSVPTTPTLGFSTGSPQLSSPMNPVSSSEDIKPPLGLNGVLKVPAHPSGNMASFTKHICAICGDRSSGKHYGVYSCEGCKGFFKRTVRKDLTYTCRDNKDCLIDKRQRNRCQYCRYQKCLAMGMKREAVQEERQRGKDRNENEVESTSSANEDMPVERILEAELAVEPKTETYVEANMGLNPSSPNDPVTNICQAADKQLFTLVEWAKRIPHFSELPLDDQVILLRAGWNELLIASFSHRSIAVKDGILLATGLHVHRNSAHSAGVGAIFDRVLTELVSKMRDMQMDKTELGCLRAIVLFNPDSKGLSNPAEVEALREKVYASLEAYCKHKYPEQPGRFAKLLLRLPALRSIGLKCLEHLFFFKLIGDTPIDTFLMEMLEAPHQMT
# Nuclear receptor subfamily 1 group I member 2 (Rattus norvegicus), sequence (Q9R1A7 whole entry, looked up): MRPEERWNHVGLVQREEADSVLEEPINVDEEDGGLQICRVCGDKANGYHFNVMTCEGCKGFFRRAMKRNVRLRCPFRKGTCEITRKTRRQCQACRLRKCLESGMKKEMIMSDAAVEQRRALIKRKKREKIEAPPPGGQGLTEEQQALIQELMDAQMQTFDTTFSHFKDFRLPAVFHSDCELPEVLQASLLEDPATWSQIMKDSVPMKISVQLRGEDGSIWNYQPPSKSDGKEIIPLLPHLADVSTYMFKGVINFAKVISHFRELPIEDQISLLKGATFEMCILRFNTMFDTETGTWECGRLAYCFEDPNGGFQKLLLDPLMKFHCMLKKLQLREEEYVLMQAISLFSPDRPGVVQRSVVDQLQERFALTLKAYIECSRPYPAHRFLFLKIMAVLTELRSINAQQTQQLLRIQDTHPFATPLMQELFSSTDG
# Vitamin D3 receptor (Homo sapiens), sequence (P11473 whole entry, looked up): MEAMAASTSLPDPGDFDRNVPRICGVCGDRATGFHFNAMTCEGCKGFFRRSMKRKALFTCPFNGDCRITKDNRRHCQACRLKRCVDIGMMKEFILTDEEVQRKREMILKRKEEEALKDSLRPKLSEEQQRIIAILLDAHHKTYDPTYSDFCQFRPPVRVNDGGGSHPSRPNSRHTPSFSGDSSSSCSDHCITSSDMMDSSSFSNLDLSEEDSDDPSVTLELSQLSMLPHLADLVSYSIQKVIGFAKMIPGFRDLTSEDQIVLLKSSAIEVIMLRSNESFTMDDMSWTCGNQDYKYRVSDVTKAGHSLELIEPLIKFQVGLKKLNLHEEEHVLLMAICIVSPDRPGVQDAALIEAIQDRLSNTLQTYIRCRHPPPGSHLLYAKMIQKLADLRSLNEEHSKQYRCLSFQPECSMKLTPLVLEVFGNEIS
# Estrogen receptor (Homo sapiens), sequence (P03372 whole entry, looked up): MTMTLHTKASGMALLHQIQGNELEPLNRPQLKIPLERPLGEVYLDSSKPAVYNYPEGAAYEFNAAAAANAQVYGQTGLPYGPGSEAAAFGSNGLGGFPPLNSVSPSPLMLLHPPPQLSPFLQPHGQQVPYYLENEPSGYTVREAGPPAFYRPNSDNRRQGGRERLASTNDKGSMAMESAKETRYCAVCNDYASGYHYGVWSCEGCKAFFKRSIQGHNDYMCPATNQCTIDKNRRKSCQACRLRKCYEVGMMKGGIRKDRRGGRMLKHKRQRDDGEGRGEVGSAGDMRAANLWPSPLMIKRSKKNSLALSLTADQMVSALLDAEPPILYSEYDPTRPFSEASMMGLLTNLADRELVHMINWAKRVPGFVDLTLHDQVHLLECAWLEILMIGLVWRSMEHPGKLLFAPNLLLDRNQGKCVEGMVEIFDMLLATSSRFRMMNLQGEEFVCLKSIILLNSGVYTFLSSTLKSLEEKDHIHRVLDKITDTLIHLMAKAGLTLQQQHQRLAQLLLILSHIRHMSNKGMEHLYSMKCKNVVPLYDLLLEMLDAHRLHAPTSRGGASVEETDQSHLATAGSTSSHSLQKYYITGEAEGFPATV
# Glucocorticoid receptor (Homo sapiens), sequence (P04150 whole entry, looked up): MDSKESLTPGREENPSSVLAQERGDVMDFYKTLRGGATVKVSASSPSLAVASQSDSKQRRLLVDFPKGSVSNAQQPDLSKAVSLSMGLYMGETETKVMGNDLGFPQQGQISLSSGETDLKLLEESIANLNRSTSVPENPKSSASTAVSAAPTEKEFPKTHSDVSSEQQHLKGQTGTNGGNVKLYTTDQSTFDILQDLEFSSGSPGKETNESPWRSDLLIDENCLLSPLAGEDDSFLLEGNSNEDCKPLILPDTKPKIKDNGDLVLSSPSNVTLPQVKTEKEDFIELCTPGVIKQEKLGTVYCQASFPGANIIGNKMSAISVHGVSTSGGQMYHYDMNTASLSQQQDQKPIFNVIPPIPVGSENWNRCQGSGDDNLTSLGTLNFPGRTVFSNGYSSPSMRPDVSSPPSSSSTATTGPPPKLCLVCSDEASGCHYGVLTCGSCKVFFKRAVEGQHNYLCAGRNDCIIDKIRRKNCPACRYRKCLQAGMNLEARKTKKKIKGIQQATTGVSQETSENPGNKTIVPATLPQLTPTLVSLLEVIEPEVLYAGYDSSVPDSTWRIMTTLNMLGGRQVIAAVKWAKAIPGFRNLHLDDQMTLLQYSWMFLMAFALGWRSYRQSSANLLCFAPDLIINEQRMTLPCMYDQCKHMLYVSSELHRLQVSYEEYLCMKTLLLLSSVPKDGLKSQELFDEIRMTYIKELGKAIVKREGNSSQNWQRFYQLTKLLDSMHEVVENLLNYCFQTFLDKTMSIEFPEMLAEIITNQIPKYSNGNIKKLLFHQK
# 3',5'-cyclic-AMP phosphodiesterase 4B (Homo sapiens), sequence (Q07343 whole entry, looked up): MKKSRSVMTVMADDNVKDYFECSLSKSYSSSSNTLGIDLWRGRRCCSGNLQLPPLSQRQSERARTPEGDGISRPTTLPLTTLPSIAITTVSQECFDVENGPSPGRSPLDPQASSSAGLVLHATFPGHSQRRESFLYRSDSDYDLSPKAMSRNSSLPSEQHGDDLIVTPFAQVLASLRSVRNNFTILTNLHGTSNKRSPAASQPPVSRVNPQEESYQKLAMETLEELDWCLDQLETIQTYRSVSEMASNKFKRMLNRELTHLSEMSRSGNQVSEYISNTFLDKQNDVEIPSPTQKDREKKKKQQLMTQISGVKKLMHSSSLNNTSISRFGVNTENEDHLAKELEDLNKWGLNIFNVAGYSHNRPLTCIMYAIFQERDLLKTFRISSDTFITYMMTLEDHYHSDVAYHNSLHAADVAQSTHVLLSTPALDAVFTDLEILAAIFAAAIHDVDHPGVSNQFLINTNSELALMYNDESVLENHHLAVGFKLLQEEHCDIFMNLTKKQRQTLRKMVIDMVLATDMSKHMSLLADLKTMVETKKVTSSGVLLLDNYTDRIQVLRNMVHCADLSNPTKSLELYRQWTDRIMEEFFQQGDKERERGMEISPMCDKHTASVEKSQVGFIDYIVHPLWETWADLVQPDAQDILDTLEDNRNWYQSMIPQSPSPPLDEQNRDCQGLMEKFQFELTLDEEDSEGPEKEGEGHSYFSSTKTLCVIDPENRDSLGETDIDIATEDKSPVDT
compound,measurement,setting,value
C#CCO,caspase-3 activation,[1],-1.9% (inactive)
same,activation,[2],0.566% (inactive)
same,Potency,[3],inactive
same,Potency,[4],inactive
same,max response,[5],3.2%
same,Potency,[6],inactive
same,Potency,[7],inactive
same,max response,[8],-7.57%
same,max response,[9],24.4% (inactive)
same,max response,[10],1.29% (inactive)
same,outcome,[11],inactive
CC(C)C[C@H](NC(=O)[C@@H]1CCCN1C(=O)[C@@H](N)Cc1ccc(O)cc1)C(=O)NCC(N)=O (H-YPLG-NH2),"activity change, negative = inhibition",[12],14.8% (inactive)
same,outcome,[13],inactive
O=[N+]([O-])c1cc(C(F)(F)F)cc([N+](=O)[O-])c1Cl,Potency,[14],inactive
same,activation,[2],-2.51% (inactive)
same,Potency,[3],inactive
same,Potency,[4],inactive
same,max response,[5],2.71%
same,Potency,[6],inactive
same,max response,[8],0.867%
same,max response,[9],20% (inactive)
same,activity change % (negative = inhibition),[15],-4.32% (inactive)
same,Potency,[16],inactive
same,activation,[17],-0.593% (inactive)
same,max response,[10],-2.25% (inactive)
same,outcome,[11],inactive
Oc1cc2c(cc1O)[C@H]1c3ccccc3CN[C@@H]1CC2,"activity change, negative = inhibition",[12],-4.87% [at 38 µM] (inactive)
same,outcome,[13],inactive
same,outcome,[18],inactive
COCC(C)OC(=O)c1c(N)n(Cc2ccco2)c2nc3ccccc3nc12 (centres undefined),"activity change, negative = inhibition",[12],10.7% (inactive)
same,outcome,[13],inactive
Cc1c(N=Cc2c(O)n(CCc3ccc(F)cc3)c(=O)[nH]c2=O)c(=O)n(-c2ccccc2)n1C,outcome,[13],inactive
CCCCCCCCn1sccc1=O,Potency,[14],inactive
same,activation,[19],6.4% (inactive)
same,Potency,[3],inactive
same,Potency,[4],22.4 µM (active)
same,Potency,[16],66.8 µM (active) and 54.5 µM (active)
same,activation,[17],-0.619% (inactive) and -1.03% (inactive)
Cn1c(O)c(C(=O)c2ccccc2Cl)c(=O)n(C)c1=O,"activity change, negative = inhibition",[12],6.46% (inactive)
same,outcome,[13],inactive
CCN(CC)CCN=C(C)c1c(O)n(-c2ccccc2OC)c(=O)[nH]c1=O,"activity change, negative = inhibition",[12],-15.6% (inactive)
same,outcome,[13],inactive
c1ccc2cc3c(cc2c1)-c1cccc2cccc-3c12,caspase-3 activation,[1],-1.28% (inactive)
same,Potency,[19],3.16 µM (active)
same,Potency,[2],15.8 µM (active)
same,max response,[5],21%
same,Potency,[6],2.82 µM (active)
same,Potency,[7],7.94 µM (active)
same,Potency,[16],1.88 µM (active) and 1.93 µM (active)
same,Potency,[17],7.08 µM (active) and 4.47 µM (active)
same,max response,[10],5.83% (inactive) and 4.65% (inactive)
N#CSCSC#N,caspase-3 activation,[1],-5.48% (active)
same,activation,[2],0.19% (inactive)
FC(F)(F)c1ccc(Cl)cc1,caspase-3 activation,[1],2.36% (inactive)
same,Potency,[14],inactive
same,activation,[19],3.21% (inactive) and 2.89% (inactive)
same,Potency,[3],inactive
same,Potency,[4],inactive
same,max response,[5],-3.02% and -12.4%
same,Potency,[6],inactive
same,Potency,[7],inactive
same,max response,[8],-9.15%
same,max response,[9],-8.02% (inactive)
same,activity change % (negative = inhibition),[15],6.64% (inactive)
same,Potency,[16],inactive
same,activation,[17],0.334% (inactive) and 1.17% (inactive)
same,max response,[10],-0.484% (inactive) and -1.67% (inactive)
same,outcome,[11],inactive
CN1CCC(OC(=O)C2c3ccccc3Oc3ccccc32)CC1,outcome,[13],inactive
O=C(Nc1ccncc1)c1c(O)c2ccccc2n(Cc2ccccc2)c1=O,"activity change, negative = inhibition",[12],22.9% (inactive)
C(=NC1CCCCC1)=NC1CCCCC1,Potency,[14],inactive
same,activation,[19],1.63% (inactive)
same,Potency,[4],inactive
same,Potency,[7],inactive
same,activity change % (negative = inhibition),[15],-20.1% (inactive) and -3.06% (inactive)
same,activation,[17],0.442% (inactive) and -0.633% (inactive)
same,max response,[10],0.443% (inactive) and 0.275% (inactive)
same,outcome,[11],inactive
C[C@@H]1O[C@@H](O[C@H]2C[C@@H](O)[C@]3(CO)[C@@H]4[C@@H](O)C[C@]5(C)[C@H](C6=CC(=O)OC6)CC[C@@]5(O)[C@H]4CC[C@@]3(O)C2)[C@H](O)[C@H](O)[C@@H]1O,"activity change, negative = inhibition",[12],-76.4% [at 38 µM] (active)
same,outcome,[18],inactive
O=C1C2(Cl)C3(Cl)C4(Cl)C(Cl)(Cl)C5(Cl)C3(Cl)C1(Cl)C5(Cl)C24Cl (centres undefined),activation,[19],1.21% (inactive) and 8.36% (inactive)
same,activation,[2],-3.98% (inactive) and -15.4% (inactive)
same,Potency,[3],39.8 µM (active)
same,Potency,[4],39.8 µM (active) and inactive
same,activation,[17],4.98% (inactive)
COP(=O)(OC)O/C(=C\Cl)c1cc(Cl)c(Cl)cc1Cl,Potency,[14],inactive
same,activation,[19],-2.88% (inactive)
same,Potency,[7],inactive
same,activity change % (negative = inhibition),[15],2.4% (inactive)
same,Potency,[16],37.6 µM (active)
same,activation,[17],-1.17% (inactive)
same,max response,[10],1.57% (inactive)
[CH3][Hg][Cl],caspase-3 activation,[1],-8.35% (inactive)
same,activation,[2],-4.13% (inactive)
same,Potency,[3],11.2 µM (active)
same,Potency,[4],3.16 µM (active)
same,max response,[8],-30.3%
same,Potency,[9],2.24 µM (active)
same,Potency,[16],23.7 µM (active)
CCOc1ccc(-n2c(O)c(C=Nc3ccc(N(CC)CC)cc3)c(=O)[nH]c2=O)cc1,outcome,[13],inactive
CN(C)c1ccc(N=O)cc1,Potency,[14],inactive
same,activation,[19],-4.92% (inactive)
same,Potency,[7],inactive
same,Potency,[16],13.3 µM (active)
